Reference: PubChem BioAssay (Tox21)
Results filed as inconclusive are left out. Active and inactive are the calls of the source. Unless noted, calls follow the shape of the dose curve; as a rule, active = well fitted curve in the direction sought with a large enough effect in the repeat runs; inconclusive = weak or mixed curves; inactive = no such curve, though single readings can be large; an effect the other way counts as inactive or inconclusive.

Key:
[1] = qHTS assay to identify small molecule that activate the aryl hydrocarbon receptor (AhR) signaling pathway - cell viability counter screen (AID 743086);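 also: HepG2 liver cells carrying the AhR DRE luciferase reporter; series mostly up to about 70 µM; nearly all actives have a fitted effect of over 45% in size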
Outline: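 HepG2-AhR-luc (HG2L7.5c1) cells, 4000/well, were preincubated 5 h at 37C, exposed to compound in qHTS format for 24 hr at 37C, then given CellTiter-Fluor for 30 min; viability was read as fluorescence in the reporter wells.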

[2] = molecular target: Peroxisome proliferator-activated receptor gamma (Homo sapiens) (UniProt P37231); experiment: qHTS assay to identify small molecule agonists of the peroxisome proliferator-activated receptor gamma (PPARg) signaling pathway (AID 743094; active = well fitted activation curve with a large enough effect in the signal ratio in the repeat runs, not every such curve was filed as active; the % refers to the signal ratio)
Peroxisome proliferator-activated receptor gamma (Homo sapiens), sequence (P37231 whole entry, looked up): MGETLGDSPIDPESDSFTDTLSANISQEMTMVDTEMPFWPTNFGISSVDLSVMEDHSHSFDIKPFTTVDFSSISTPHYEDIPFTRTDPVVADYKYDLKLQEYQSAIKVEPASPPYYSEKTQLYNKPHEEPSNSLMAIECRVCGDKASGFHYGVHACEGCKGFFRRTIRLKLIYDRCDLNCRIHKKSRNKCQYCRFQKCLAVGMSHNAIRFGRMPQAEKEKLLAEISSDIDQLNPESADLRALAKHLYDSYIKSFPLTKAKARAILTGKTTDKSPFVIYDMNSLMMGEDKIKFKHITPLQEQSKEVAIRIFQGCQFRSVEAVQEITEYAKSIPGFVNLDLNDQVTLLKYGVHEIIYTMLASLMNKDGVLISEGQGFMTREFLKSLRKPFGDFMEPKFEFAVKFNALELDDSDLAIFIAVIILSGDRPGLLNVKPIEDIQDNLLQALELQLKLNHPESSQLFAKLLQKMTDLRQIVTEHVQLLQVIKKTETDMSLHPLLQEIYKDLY
Outline: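 Agonist activity was taken from a beta-lactamase reporter (FRET substrate, 1 h at room temperature) in HEK293H cells carrying a PPARg UAS-bla construct. Compounds in DMSO were incubated 17 h at 37C after a 5 h cell pre-incubation.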

[3] = molecular target: Peroxisome proliferator-activated receptor gamma (Homo sapiens) (UniProt P37231); experiment: qHTS assay to identify small molecule antagonists of the peroxisome proliferator-activated receptor gamma (PPARg) signaling pathway (AID 743191; calls by dose curve; also: series mostly up to about 63 µM; nearly all actives have a fitted effect of over 30% in size)
Outline: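 GeneBLAzer PPARg UAS-bla HEK293H cells carrying a UAS-driven beta-lactamase reporter were plated at 3000 cells/well, preincubated 5 h at 37C, then given compound for 17 h at 37C; LiveBLAzer B/G FRET substrate was read after 1 h at room temperature.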

[4] = qHTS assay to identify small molecule antagonists of the peroxisome proliferator-activated receptor gamma (PPARg) signaling pathway - cell viability counter screen (AID 743194); also: nearly all actives have a fitted effect of over 55% in size
Outline: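 PPARg-UAS-bla HEK293H cells were plated, rested 5 h at 37 C, then treated with compounds plus rosiglitazone (50 nM final) for 17 h at 37 C; viability was then read by CellTiter-Glo luminescence after 30 min at room temperature.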

[5] = qHTS assay for small molecule agonists of the antioxidant response element (ARE) signaling pathway - cell viability counter screen (AID 743203; calls by dose curve; also: nearly all actives have a fitted effect of over 55% in size)
Outline: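 Viability counter screen: CellTiter-Glo luminescence, read after 30 min at room temperature, in ARE-bla HepG2 wells. Compound exposure lasted 16 h at 37C/5% CO2, following a 5 h pre-incubation of the cells after plating.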

[6] = qHTS assay for small molecule activators of the heat shock response signaling pathway - cell viability counter screen (AID 743209); also: nearly all actives have a fitted effect of over 50% in size
Outline: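 Cytotoxicity counter screen run in the same wells as the heat-shock bla reporter assay: HeLa HSE-bla cells, 5 h compound exposure at 37 C, viability read by CellTiter-Glo luminescence.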

[7] = qHTS assay for small molecule activators of the heat shock response signaling pathway (AID 743210; active = well fitted activation curve with a large enough effect in the signal ratio in the repeat runs, with a control signal flat, not every such curve was filed as active; the % refers to the signal ratio; also: series mostly up to about 63 µM)
Outline: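 Heat shock element–beta-lactamase HeLa reporter cells; qHTS with compounds for 5 h at 37 C; detection by FRET substrate fluorescence after 2.5 h at RT.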

[8] = qHTS assay to identify small molecule agonists of the peroxisome proliferator-activated receptor delta (PPARd) signaling pathway - cell viability counter screen (AID 743211); also: nearly all actives have a fitted effect of over 55% in size
Outline: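 Viability was measured as CellTiter-Glo luminescence (30 min, room temperature) in the same wells as the beta-lactamase readout. GeneBLAzer PPARd UAS-bla HEK293H cells received compound after 5 h plating and were incubated 17 h at 37 C.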

[9] = qHTS assay to identify small molecule antagonists of the peroxisome proliferator-activated receptor delta (PPARd) signaling pathway - cell viability counter screen (AID 743213); also: nearly all actives have a fitted effect of over 50% in size
Outline: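 Luminescence from CellTiter-Glo, added after the bla read and incubated 30 min at room temperature, gives viability of HEK293H PPARd-bla cells exposed to compounds for 17 h at 37 C with 300 nM L165041.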

[10] = molecular target: Peroxisome proliferator-activated receptor delta (Homo sapiens) (UniProt Q03181); experiment: qHTS assay to identify small molecule antagonists of the peroxisome proliferator-activated receptor delta (PPARd) signaling pathway (AID 743215; active = well fitted inhibition curve with a large enough effect in the signal ratio in the repeat runs, not every such curve was filed as active; the % refers to the signal ratio;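 also: cells stimulated with agonist L165041 at 300 nM final during compound exposure; series mostly up to about 62 µM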)
Peroxisome proliferator-activated receptor delta (Homo sapiens), sequence (Q03181 whole entry, looked up): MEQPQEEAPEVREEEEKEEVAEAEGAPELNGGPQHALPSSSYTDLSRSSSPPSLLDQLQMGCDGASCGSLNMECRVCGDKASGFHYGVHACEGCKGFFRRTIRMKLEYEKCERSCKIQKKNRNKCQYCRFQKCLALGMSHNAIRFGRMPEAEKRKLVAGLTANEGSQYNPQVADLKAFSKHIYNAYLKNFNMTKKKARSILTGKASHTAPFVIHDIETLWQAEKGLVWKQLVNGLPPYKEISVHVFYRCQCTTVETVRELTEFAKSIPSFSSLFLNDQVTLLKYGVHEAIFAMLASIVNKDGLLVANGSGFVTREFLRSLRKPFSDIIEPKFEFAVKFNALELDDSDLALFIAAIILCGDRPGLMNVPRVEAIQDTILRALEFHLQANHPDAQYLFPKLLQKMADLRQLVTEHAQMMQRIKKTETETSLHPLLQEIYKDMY
Outline: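 Agonist L165041 (300 nM final) added with compound to PPARd-bla HEK293H UAS-bla reporter cells; 17 h incubation at 37 C. Read-out: LiveBLAzer FRET substrate, 2 h at room temperature, fluorescence intensity.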

[11] = molecular target: Bile acid receptor (Homo sapiens) (UniProt Q96RI1); experiment: qHTS assay to identify small molecule antagonists of the farnesoid-X-receptor (FXR) signaling pathway (AID 743217; active = well fitted inhibition curve with a large enough effect in the signal ratio in the repeat runs, not every such curve was filed as active; the % refers to the signal ratio)
Bile acid receptor (Homo sapiens), sequence (Q96RI1 whole entry, looked up): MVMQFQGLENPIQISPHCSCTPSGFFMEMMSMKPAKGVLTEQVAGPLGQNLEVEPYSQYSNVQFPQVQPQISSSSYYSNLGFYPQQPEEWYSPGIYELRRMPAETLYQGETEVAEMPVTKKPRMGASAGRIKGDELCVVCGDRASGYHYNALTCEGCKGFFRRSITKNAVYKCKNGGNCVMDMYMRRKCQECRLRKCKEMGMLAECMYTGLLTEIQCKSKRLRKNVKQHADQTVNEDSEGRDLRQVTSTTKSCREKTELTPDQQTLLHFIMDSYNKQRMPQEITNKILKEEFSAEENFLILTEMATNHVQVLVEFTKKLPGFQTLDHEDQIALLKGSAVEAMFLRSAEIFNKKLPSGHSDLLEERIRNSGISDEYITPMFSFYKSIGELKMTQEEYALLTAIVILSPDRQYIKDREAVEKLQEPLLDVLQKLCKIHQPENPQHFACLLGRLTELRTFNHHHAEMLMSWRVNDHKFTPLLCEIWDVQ
Outline: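 Antagonist mode: chenodeoxycholic acid at 50 uM final stimulates a UAS-driven beta-lactamase reporter in HEK 293T FXR-bla cells during 16 h, 37C compound exposure. Read-out is FRET substrate fluorescence after 2 h at room temperature.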

[12] = molecular target: Bile acid receptor (Homo sapiens) (UniProt Q96RI1); experiment: qHTS assay to identify small molecule agonists of the farnesoid-X-receptor (FXR) signaling pathway (AID 743220; active = well fitted activation curve with a large enough effect in the signal ratio in the repeat runs, not every such curve was filed as active; the % refers to the signal ratio)
Outline: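 FXR-UAS-bla HEK 293T cells carrying a UAS-driven beta-lactamase reporter were plated for 5 h at 37C/5% CO2, then exposed to DMSO-dissolved Tox21 10K compounds for 16 h at 37C. A LiveBLAzer B/G FRET substrate was loaded for 2 h at room temperature before fluorescence reading.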

[13] = qHTS assay to identify small molecule antagonists of the farnesoid-X-receptor (FXR) signaling pathway - cell viability counter screen (AID 743221; active = well fitted cell-killing curve with a large enough effect in the repeat runs, not every such curve was filed as active; also: nearly all actives have a fitted effect of over 50% in size)
Outline: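 Cytotoxicity counter screen run in the FXR-bla reporter wells: HEK 293T cells exposed to compound with 50 uM (final) chenodeoxycholic acid for 16 h, 37 C, then viability measured by CellTiter-Glo luminescence after 30 min, room temperature.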

[14] = molecular target: Vitamin D3 receptor (Homo sapiens) (UniProt P11473); experiment: qHTS assay to identify small molecule antagonists of the vitamin D receptor (VDR) signaling pathway (AID 743223; active = well fitted inhibition curve with a large enough effect in the signal ratio in the repeat runs, not every such curve was filed as active; the % refers to the signal ratio)
Vitamin D3 receptor (Homo sapiens), sequence (P11473 whole entry, looked up): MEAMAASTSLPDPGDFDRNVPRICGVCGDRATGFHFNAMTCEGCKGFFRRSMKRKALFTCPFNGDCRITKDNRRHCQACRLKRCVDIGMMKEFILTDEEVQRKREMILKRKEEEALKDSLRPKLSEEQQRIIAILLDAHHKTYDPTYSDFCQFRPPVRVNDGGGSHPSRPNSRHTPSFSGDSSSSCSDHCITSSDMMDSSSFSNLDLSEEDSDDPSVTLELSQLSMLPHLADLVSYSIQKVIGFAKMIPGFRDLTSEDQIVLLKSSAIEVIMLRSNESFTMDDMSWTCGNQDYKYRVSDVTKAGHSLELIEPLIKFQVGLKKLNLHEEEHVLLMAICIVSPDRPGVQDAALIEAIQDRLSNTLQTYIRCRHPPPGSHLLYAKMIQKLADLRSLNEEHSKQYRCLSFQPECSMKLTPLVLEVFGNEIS
Outline: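 Antagonist mode: compound added to VDR-bla cells alongside agonist 1alpha,25-dihydroxyvitamin D3 (3 nM final), incubation 16 h at 37C. Read-out is LiveBLAzer FRET fluorescence, 2 h at room temperature.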

[15] = qHTS assay to identify small molecule agonists of the farnesoid-X-receptor (FXR) signaling pathway - cell viability counter screen (AID 743218); also: nearly all actives have a fitted effect of over 45% in size
Outline: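 Viability counter screen in the same wells: CellTiter-Glo luminescence, 30 min room-temperature incubation, measured after the beta-lactamase read. Cells were GeneBLAzer FXR-UAS-bla HEK 293T, compound-treated 16 h at 37C.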

[16] = molecular target: Vitamin D3 receptor (Homo sapiens) (UniProt P11473); experiment: qHTS assay to identify small molecule agonists of the vitamin D receptor (VDR) signaling pathway (AID 743222; calls by dose curve)
Outline: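 Agonist mode, beta-lactamase reporter: fluorescence from LiveBLAzer B/G FRET substrate (2 h, room temperature) read after 16 h compound treatment at 37 C of VDR-bla cells, which were pre-incubated 4 h after seeding.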

[17] = qHTS assay to identify small molecule agonists of the vitamin D receptor (VDR) signaling pathway - cell viability counter screen (AID 743224); also: series mostly up to about 63 µM; nearly all actives have a fitted effect of over 50% in size
Outline: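 Counter screen run in the same wells as the VDR-bla reporter assay: CellTiter-Glo luminescence, 30 min at room temperature, after 16 h compound treatment at 37C of cells pre-plated for 4 h.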

[18] = molecular target: Peroxisome proliferator-activated receptor delta (Homo sapiens) (UniProt Q03181); experiment: qHTS assay to identify small molecule agonists of the peroxisome proliferator-activated receptor delta (PPARd) signaling pathway (AID 743212; calls by dose curve)
Outline: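 Beta-lactamase reporter read by fluorescence (LiveBLAzer B/G FRET, 2 h, room temperature). Test agents, in DMSO, incubated at 37 C with PPARd-bla HEK293H cells.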

[19] = qHTS assay for small molecule agonists of the antioxidant response element (ARE) signaling pathway (AID 743202; active = well fitted activation curve with a large enough effect in the signal ratio in the repeat runs, not every such curve was filed as active; the % refers to the signal ratio)
Outline: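 Following a 16 h, 37 C exposure of reporter HepG2 cells (ARE-driven beta-lactamase, 2,000 cells/well) to compounds, FRET substrate was applied for 2 h at room temperature and fluorescence intensity recorded.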

Measured: Potency

Clc1cc(Cl)c(Cl)nc1Cl
inactive: [1] | [2] | [3] | [4] | [5] | [6] | [7] | [8] | [9] | [10] | [11] | [12] | [13] | [14]

CCOc1ccc2nc(S(N)(=O)=O)sc2c1
inactive: [1] | [2] | [4] | [5] | [6] | [7] | [8] | [9] | [10] | [15] | [13] | [16] | [14] | [17]

CC(COc1ccccc1)NN (configuration not stated)
inactive: [1] | [2] | [4] | [5] | [6] | [7] | [8] | [18] | [10] | [13] | [16] | [14] | [17]

CNC(=O)Nc1ccc(Cl)c(Cl)c1
inactive: [1] | [2] | [4] | [5] | [6] | [7] | [8] | [9] | [11] | [15] | [13] | [17]

CO/N=C(\C(=O)N[C@@H]1C(=O)N2C(C(=O)O)=C(CSc3nc(=O)c(O)nn3C)CS[C@H]12)c1csc(N)n1
inactive: [1] | [2] | [3] | [4] | [5] | [8] | [18] | [10] | [11] | [15] | [13] | [16] | [14] | [17]

Cc1ccc(C(=O)Nc2ccc(S(=O)(=O)O)c3cc(S(=O)(=O)O)cc(S(=O)(=O)O)c23)cc1NC(=O)c1cccc(NC(=O)Nc2cccc(C(=O)Nc3cc(C(=O)Nc4ccc(S(=O)(=O)O)c5cc(S(=O)(=O)O)cc(S(=O)(=O)O)c45)ccc3C)c2)c1
inactive: [1] | [2] | [3] | [19] | [5] | [6] | [7] | [8] | [18] | [9] | [10] | [13] | [16] | [14] | [17]

COc1cc(-c2ccc(=O)[nH]n2)ccc1OC(F)F
inactive: [1] | [2] | [4] | [19] | [5] | [6] | [7] | [8] | [9] | [11] | [13] | [17]

C[N+]12CCC(CC1)C(OC(=O)C(O)(c1ccccc1)c1ccccc1)C2 (configuration not stated)
inactive: [1] | [2] | [3] | [4] | [5] | [6] | [11] | [15] | [13] | [16] | [14] | [17]

O=C(O)c1cn(C2CC2)c2cc(N3CCNCC3)c(F)cc2c1=O
inactive: [1] | [2] | [3] | [4] | [6] | [7] | [8] | [18] | [9] | [10] | [11] | [12] | [13]

CCC(=O)OCc1ccccc1
inactive: [1] | [3] | [4] | [19] | [5] | [6] | [7] | [8] | [18] | [9] | [10] | [15] | [13] | [16] | [14] | [17]

CCN1CCOCC1
inactive: [1] | [2] | [4] | [19] | [5] | [6] | [7] | [8] | [18] | [11] | [15] | [12] | [13] | [16] | [14] | [17]

c1ccc2sc(SN3CCOCC3)nc2c1
inactive: [1] | [3] | [4] | [19] | [5] | [6] | [7] | [8] | [9] | [10] | [15] | [13] | [14] | [17]

CN1C(C)(C)CC(O)CC1(C)C
inactive: [1] | [2] | [4] | [19] | [5] | [6] | [7] | [8] | [18] | [10] | [11] | [15] | [12] | [13] | [14] | [17]

OCCc1ccccn1
inactive: [1] | [2] | [4] | [19] | [5] | [6] | [7] | [8] | [18] | [9] | [10] | [15] | [13] | [16] | [14] | [17]

Cc1ccnc(NS(=O)(=O)c2ccc(N)cc2)n1
inactive: [1] | [2] | [3] | [4] | [5] | [6] | [7] | [8] | [9] | [11] | [13] | [14]

CO[Si](C)(OC)c1ccccc1
inactive: [1] | [3] | [4] | [5] | [6] | [7] | [8] | [18] | [9] | [15] | [13] | [16] | [17]

COc1cccc(OC)c1C(=O)N[C@@H]1C(=O)N2[C@@H]1SC(C)(C)[C@@H]2C(=O)O
inactive: [1] | [2] | [4] | [5] | [6] | [8] | [9] | [15] | [13] | [16] | [14]

Clc1cc(Cl)cc(Cl)c1
inactive: [1] | [2] | [4] | [5] | [6] | [7] | [8] | [18] | [10] | [15] | [13] | [16] | [14] | [17]
